Bioassay records (PubChem BioAssay)
SARS PLpro yeast: blocks SARS-CoV papain-like protease in a yeast assay; S. cerevisiae expressing SARS-CoV PLpro, growth rescue; Potency, µM (doses to about 32.9 µM), most hits filed as activators; actives 0.19% (n = 330,000); calls by dose curve; further: nearly all actives have a fitted effect of over 55% in size
AMA1 RON2 block: AMA1-RON2 (P. falciparum) interaction inhibition. AlphaScreen AMA1-biotinylated RON2 peptide binding. Potency, µM (titrated, usually from 58.2 µM), usual class: inhibitors. actives 0.2% (n = 360,000). AID 720542; further: nearly all actives have a fitted effect of over 45% in size
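AMA1 (3D7) with his tag at 25 nM final met compounds first, then biotinylated RON2 peptide at 25 nM; detection used donor plus acceptor beads, 10 µg/mL apiece, read by AlphaScreen after 30 min at room temperature.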
AmpC no deterg: inhibitors of E. coli AmpC beta-lactamase without detergent; actives 0.52% (n = 330,000); Potency, µM (titrated, usually from 57.1 µM), most hits filed as inhibitors; AmpC nitrocefin hydrolysis, absorbance 480 nm, 0.0001% Triton; P00811; further: nearly all actives have a fitted effect of over 20% in size
Target sequence (P00811 whole entry, looked up): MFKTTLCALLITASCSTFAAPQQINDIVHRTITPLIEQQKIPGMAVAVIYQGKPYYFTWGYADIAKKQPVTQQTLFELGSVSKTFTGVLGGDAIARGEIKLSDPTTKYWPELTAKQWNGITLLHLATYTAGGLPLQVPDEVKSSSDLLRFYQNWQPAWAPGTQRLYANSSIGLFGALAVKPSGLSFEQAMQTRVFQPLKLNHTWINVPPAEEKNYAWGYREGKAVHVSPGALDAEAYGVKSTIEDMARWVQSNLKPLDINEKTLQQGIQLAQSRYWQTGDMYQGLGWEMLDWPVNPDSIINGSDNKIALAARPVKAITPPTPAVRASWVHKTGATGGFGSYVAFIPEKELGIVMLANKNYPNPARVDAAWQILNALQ
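AmpC (5.3 nM in the dispensed reagent) in 20 mM phosphate pH 7.0 with 0.01% (detergent screen) or 0.0001% Triton X-100 was preincubated with compounds for 15 min at room temperature. Nitrocefin was then added from an 800 uM solution, and hydrolysis was followed at 480 nm.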
AmpC inh detg: inhibitors of E. coli AmpC beta-lactamase with detergent | AmpC hydrolysis of nitrocefin, absorbance 480 nm, 0.01% Triton | Potency, µM (highest dose often 114 µM), hits mostly inhibitors | actives 0.041% (n = 370,000) | AID 485294; further: nearly all actives have a fitted effect of over 25% in size
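20 mM phosphate pH 7.0 + 0.01% (detergent screen) or 0.0001% Triton X-100; 5.3 nM AmpC reagent; cpd preinc 15 min RT; nitrocefin (800 uM stock) to start; A480 q20 s × 4 min; Activity was normalised to no-enzyme and no-compound control wells.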
Shiga inhibitor: blocks Shiga toxin action in Vero cells | inhibition, % at 38.7 µM | Vero cells, Shiga toxin protein synthesis inhibition reporter | actives 9.2% (n = 290,000); in the data active means inhibition mostly above about 28%, no sharp cut-off; inactive means mostly below about 43%
Cycloheximide cs: counter-screen for Shiga toxin inhibitors: cycloheximide protein synthesis inhibition; cell reporter, cycloheximide protein synthesis inhibition counterscreen; max response, %; actives 12% (n = 300,000); AID 2314; in the data active means max response mostly above about 13%, no sharp cut-off; inactive means mostly below about 14%; further: read at 38.3 µM for the half of the compounds with a filed dose
Of the large screens only hits and unclear results are named; the others gave an inactive call. Shown is part of a subset that was picked to be rich in hits. Unless noted, the call rests on the fitted dose curve; in most records, active means well fitted curve in the direction sought with a large enough effect; inconclusive means small, poorly fitted or top-dose-only effect, or another doubt; inactive means no such curve, though single readings can be large; an effect the other way counts as inactive or inconclusive.

C=C(C)CSc1nc2nc(C)c(Br)cc2[nH]1	Shiga inhibitor 81, Cycloheximide cs 30 (no result: AMA1 RON2 block)
CC(=O)c1cccc(NC(=O)c2noc3c2CC(C)CC3)c1 (centres undefined)	none (no result: SARS PLpro yeast, AMA1 RON2 block, AmpC no deterg, Shiga inhibitor, Cycloheximide cs)
CC(C)OP(=O)(OC(C)C)C(Nc1ccc([N+](=O)[O-])cc1)c1cccc([N+](=O)[O-])c1 (centres undefined)	none
Brc1ccc(-c2nnc(Cc3ccccc3)o2)cc1	Shiga inhibitor 81, Cycloheximide cs 58
O=C(c1ccccc1)N1CCN(C(=O)c2ccc3c(c2)OCCO3)CC1	none
COc1ccc(NC(=O)CN2CCC(NC(=O)C3CCCCC3)CC2)c([N+](=O)[O-])c1	none
Cc1ccc(-c2onc(C)c2C)cc1S(=O)(=O)N1CCCCC1	none (no result: SARS PLpro yeast, AMA1 RON2 block, AmpC no deterg, Shiga inhibitor, Cycloheximide cs)
O=S(=O)(Nc1ccc2oc(-c3ccccc3)nc2c1)c1ccccc1	Cycloheximide cs 31
O=C(COC(=O)C1CCN(S(=O)(=O)c2cccs2)CC1)Nc1ccccc1	none
O=C(c1nn2c(C(F)(F)F)cc(-c3cccs3)nc2c1Cl)N1CCCc2ccccc21	Shiga inhibitor 80, Cycloheximide cs 48
O=C1CCCc2[nH]c3cccc(/C(=C/c4ccccc4)c4ccccc4)c3c21	none
COc1ccc(S(=O)(=O)N2CCCCC2)cc1NC(=O)CSc1nnc(C2CC2)n1C	none (no result: Shiga inhibitor, Cycloheximide cs)
Fc1ccc(CN2CCCN(Cc3nc(-c4ccc5c(c4)OCO5)no3)CC2)cc1	Cycloheximide cs 14.7
CC1(C(=O)Nc2ccc3nc[nH]c3c2)CCN1C(=O)C1(c2ccccc2)CCCC1 (centres undefined)	none (no result: SARS PLpro yeast, AmpC no deterg, AmpC inh detg, Shiga inhibitor, Cycloheximide cs)
O=c1[nH]c(SCc2ccc(Cl)cc2)nc2ccsc12	Shiga inhibitor 62, Cycloheximide cs 44
O=C(NCC(O)COc1ccc([N+](=O)[O-])cc1)Nc1ccccc1 (centres undefined)	Shiga inhibitor 34, Cycloheximide cs 30
CC1=C(C(=O)OC(C)C)C(c2cccc([N+](=O)[O-])c2)n2c(cc(=O)[nH]c2=S)N1 (centres undefined)	AmpC no deterg 35.5µM
Cc1ccc(S(=O)(=O)Nc2cccc(-c3ccc(N4CCCCCC4)nn3)c2)cc1	AmpC no deterg 0.708µM, Shiga inhibitor 89.5, Cycloheximide cs 39.2
CNC(=S)N/N=C(\C)c1ccc(C(C)(C)C)cc1	Shiga inhibitor 30, Cycloheximide cs 24
Cc1ccc(-c2nc3ncccc3o2)cc1NC(=O)c1cc2ccccc2o1	none
Cc1ccc(-c2nc3cc(NS(=O)(=O)c4ccc(C)cc4)ccc3o2)cc1	AmpC inh detg inconclusive
COc1cc(OC)cc(C(=O)OCC(=O)NCc2ccco2)c1	none (no result: Shiga inhibitor, Cycloheximide cs)
O=C(N=C1c2ccccc2CN1c1ccc(F)c(Cl)c1)c1cccnc1Cl	AmpC inh detg inconclusive, Shiga inhibitor 77, Cycloheximide cs 70 (no result: AMA1 RON2 block)
Cc1ccc(S(=O)(=O)c2c(C)cc(-c3ccccc3)[nH]c2=O)cc1	none
COc1cccc(-n2nc3c(-n4ncc(C#N)c4N)nnc(C)c3c2C)c1	AmpC inh detg inconclusive
O=C(OCc1nc2ccccc2s1)C1CCN(S(=O)(=O)c2cccs2)CC1	Shiga inhibitor 97.5, Cycloheximide cs 34.9
CC1(C)CC(=O)C(C=Nc2ccc(N)cc2)=C(O)C1	Shiga inhibitor 81, Cycloheximide cs 40
COc1ccc(C(=O)Nc2c(F)c(F)c(F)c(F)c2F)cc1OC	none (no result: SARS PLpro yeast, AmpC no deterg, AmpC inh detg, Shiga inhibitor, Cycloheximide cs)
CCOC(=O)N1CC(=O)Nc2ccc(Br)cc2C1c1ccccc1 (centres undefined)	none
CN(C)S(=O)(=O)c1cccc(-c2nnc(SCC(=O)NCCCCCC(=O)O)n2-c2ccc(F)cc2)c1	Shiga inhibitor 31.9
CC(C)/C=N/NC(=O)c1ccc(Cl)cc1	AmpC inh detg inconclusive, Cycloheximide cs 24
CC(=O)Nc1ccc(NC(=O)c2ccc(-c3ccccc3Cl)o2)cc1	AmpC inh detg inconclusive (no result: Shiga inhibitor, Cycloheximide cs)
Cc1ccc(-n2c(SCC(=O)N3CCOCC3)nnc2-c2cccnc2)cc1	Shiga inhibitor 56, Cycloheximide cs 24
Cc1cc(NC(=O)NCc2ccccc2)c(=O)n(Cc2ccccc2F)c1	none
CN1CCc2c(sc3c2C(=O)NC(c2ccccc2)N3)C1 (centres undefined)	Shiga inhibitor active, Cycloheximide cs 20
COc1ccc(C(=O)NN/C=C/C(=O)c2ccc(Br)cc2)cc1	none (no result: SARS PLpro yeast, AmpC no deterg, AmpC inh detg, Shiga inhibitor, Cycloheximide cs)
COc1cc(SC)ccc1C(=O)NC1CCCc2ccccc21 (centres undefined)	none
